# PubChem BioAssay AID485313 (National Center for Advancing Translational Sciences (NCATS), 2010)
# In all, about 320,000 compounds went through this assay and about 7,600 (2.4%) were called active. Another 3% or so got no clear call; they are omitted. The call rests on the fitted dose curve; in most records, active means well fitted activation curve with a large enough effect; inconclusive means small, poorly fitted or top-dose-only effect; inactive means no such curve, though single readings can be large or run the other way. Shown is part of a subset that was picked to be rich in actives.
# Assay: qHTS Assay for NPC1 Promoter Activators; further: nearly all actives have a fitted effect of over 60% in size;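 on activation: reporter is driven by a mutant NPC1 promoter; % of control where 0% means no effect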
# Details: Huh7 NPC1 promoter luciferase reporter, 24 h; series mostly up to 9.22 µM; activation: at the top concentration
# Summary of the method: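 Stable NPC1-promoter luciferase Huh7 line; cpd (DMSO) 24 h, 37 °C, 5% CO2; Amplite luciferase reagent 10 min RT; luminescence readout. qHTS format.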
# Potency means the concentration at half of the fitted maximal effect.
SMILES,activation,Potency
CCCCN1C(=O)C(=O)N(CC(=O)Nc2cccc(C(C)=O)c2)C1=O,-7.53% (inactive),
O=C(NCc1cccnc1)C(=O)Nc1nc(-c2ccccc2)cs1,26.3% (inactive),
CCN(CC(=O)NCCc1ccccc1)S(=O)(=O)c1ccc(C)cc1,-1.6% (inactive),
O=C(NCCC1=CCCCC1)c1ccc(-n2cncn2)cc1,,3550 nM (active)
CSc1ccc(C#N)cc1NC(=O)c1cccc(Cl)c1,-7.05% (inactive),
CCOc1ccc(NS(=O)(=O)c2ccc(Cl)c(C(=O)N(C)Cc3cccnc3)c2)cc1,-3.44% (inactive),
CCC(C(=O)N1CCN(S(=O)(=O)c2sc(C(=O)O)c(C)c2C(=O)O)CC1)c1ccccc1 (stereo unspecified),-0.87% (inactive),
COc1c(Cl)cc(C(=O)Nc2ccc(Cl)cn2)cc1Cl,25.4% (inactive),
O=C(NC1=NCCS1)c1ccc(Cl)s1,,2510 nM (active)
Cc1cc(C)nc(Nc2ncn[nH]2)n1,0.165% (inactive),
COC(=O)c1ccc(COC(=O)CNC(=O)c2cccc(OC)c2)o1,-0.517% (inactive),
O=C(Nc1ccc(Cl)cc1)c1ccsn1,,3160 nM (active)
C=CCn1c(=O)c(C(=O)Nc2ncccc2O)c(O)c2ccccc21,1.39% (inactive),
Cc1ccc(C(=O)OCC(=O)Nc2ccc(Cl)cn2)cc1S(=O)(=O)N1CCOCC1,-2.74% (inactive),
CCCOC1CCCN(C(=O)c2cc(COc3cncc(Cl)c3)on2)C1 (stereo unspecified),,3980 nM (active)
COc1ccc(C(=O)Nc2cccc(S(C)(=O)=O)c2)cc1,2.72% (inactive),
S=C(NNC(=S)NC1CC2CCC1C2)NC1CC2C=CC1C2 (stereo unspecified),-0.848% (inactive),
CN(C(=O)COC(=O)Cn1cnc2c1c(=O)n(C)c(=O)n2C)C1(C#N)CCCCC1,-0.17% (inactive),
Cc1cccc(C)c1NC(=O)CNC(=O)c1ccc2c(c1)OCCO2,-1.52% (inactive),
O=C(O)c1ccccc1C(=O)Nc1nc(-c2ccccc2)cs1,10.8% (inactive),
C=CCn1c(C)cc(C(=O)CN2C(=O)c3ccccc3C2=O)c1C,,316 nM (active)
CCC(=O)Nc1ccc(C(=O)Nc2cc(C)on2)cc1,11.6% (inactive),
c1ccc(Nc2nc(-c3ccncc3)cs2)nc1,,2240 nM (active)
CC(C)N(C(=O)CSc1nnc(NC2CC2)s1)c1ccccc1,0.279% (inactive),

SMILES,activation,Potency
COc1ccccc1CC(=O)Nc1ccc([N+](=O)[O-])cc1OC,1.97% (inactive),
Cc1ccc(N=C2NC(=O)c3cccc([N+](=O)[O-])c32)cc1,2.23% (inactive),
CCOc1ccc(C(=O)NCC(=O)N2CCN(c3ccc(C(F)(F)F)cn3)CC2)cc1,-7.45% (inactive),
CC(C)C(=O)Nc1cccc(C(=O)Nc2ccc3c(c2)OCO3)c1,,2820 nM (active)
Cc1ccccc1Nc1nc(N)nc(CSc2nnc3ccccn23)n1,14.3% (inactive),
COCCn1c(C)cc(C(=O)COC(=O)CNC(=O)c2ccco2)c1C,-2.34% (inactive),
CC(=O)c1ccc2c(c1)OCCOCCOc1ccc(C(C)=O)cc1OCCOCCO2,-10.2% (inactive),
Cn1ccsc1=NC(=O)c1cc(S(=O)(=O)N2CCOCC2)ccc1Cl,-1.29% (inactive),
CC(=O)Nc1ccc(/C=C/C(=O)c2ccccc2)cc1,,2510 nM (active)
COc1ccccc1C(CNC(=O)c1cccc(S(=O)(=O)Nc2ccc(F)cc2)c1)N(C)C (stereo unspecified),-2.49% (inactive),
CCn1c(SCC(=O)Nc2ccc3c(c2)OCCO3)nnc1-c1ccncc1,-7.41% (inactive),
O=C(N/N=C/c1ccco1)c1csc2c1CCCC2,25.4% (inactive),
Nc1cc(N)nc(SCC(=O)Nc2cccc(S(=O)(=O)N3CCCCC3)c2)n1,0.484% (inactive),
C=CCN(CC=C)S(=O)(=O)c1ccc(C(=O)Nc2sc3c(c2C(N)=O)CCCCC3)cc1,-8.3% (inactive),
Cc1cc(C)c2nc(NC(=O)C3CCCO3)sc2c1 (stereo unspecified),,3980 nM (active)
Cc1ccc2nc(-c3ccc(Br)cc3)cn2c1,,398 nM (active)
Cc1ccccc1NC(=O)Cc1nc(COC(=O)c2ccc(C(F)(F)F)cc2)cs1,-2.66% (inactive),
O=C(C(=O)N1CCc2ccccc2C1)N1CCc2ccccc2C1,3.15% (inactive),
CC(C)C(=O)Nc1ccc2oc(=O)ccc2c1,-3.24% (inactive),
CCNc1nc(NCC)nc(N/N=C/c2ccc(O)c(OC)c2)n1,0.366% (inactive),
CC(NC(=O)CN(C)S(=O)(=O)c1ccc(F)cc1)C1CC2CCC1C2 (stereo unspecified),6.05% (inactive),
CCCc1ccc(C(=O)COC(=O)CN2C(=O)NC3(CCCCC3C)C2=O)cc1 (stereo unspecified),1.15% (inactive),
CC(=O)Nc1ccc(-c2csc(NC=C3C(=O)OC(C)(C)OC3=O)n2)cc1,14.1% (inactive),
COc1ccccc1OCCNC(=O)C(CCSC)NC(=O)COc1ccccc1 (stereo unspecified),-3.08% (inactive),

SMILES,activation,Potency
Cc1ccc(S(=O)(=O)NCC(=O)Nc2ccc3c(c2)OCCO3)cc1,-5.21% (inactive),
Cc1ccc(Nc2nnc(SCC(=O)c3cc4ccccc4o3)s2)cc1C,-2.6% (inactive),
CCc1nnc(NC(=O)c2cc(S(=O)(=O)N3CCCCC3)ccc2C)s1,-2.65% (inactive),
COC(=O)CNS(=O)(=O)c1ccc(Cc2ccc(S(=O)(=O)NCC(=O)OC)cc2)cc1,,631 nM (active)
Cc1ccc(C(=O)OCc2nc(N)nc(Nc3ccccc3C)n2)cc1,0.195% (inactive),
Nc1c(C(=O)NCc2ccccc2)sc2nc3c(cc12)C(=O)CCC3,13.2% (inactive),
CCN(c1ccccc1)S(=O)(=O)c1ccc(OCC(=O)N2CCCC2)cc1,0.407% (inactive),
CCc1ccc(NC(=O)N2CCN(c3ccccc3)CC2)cc1,9.63% (inactive),
Cc1cccc(C(=O)NC(=S)N2CCN(c3ccc([N+](=O)[O-])cc3)CC2)c1,-0.538% (inactive),
COc1ccc(C)cc1NC(=O)CCCN1C(=O)NC(C)(C)C1=O,-6.41% (inactive),
COc1ccc(-c2sc3ccc(OC)cc3c2C#Cc2ccccn2)cc1,22% (inactive),
COC(=O)c1c(NC(C)=O)sc(C(=O)Nc2ccccc2OC)c1C,-0.966% (inactive),
COc1ccc(-c2nc(-c3ccccc3)no2)c(OC)c1,,3550 nM (active)
COc1ccc(OCCCC(=O)Nc2cccc(S(=O)(=O)N3CCCCCC3)c2)cc1,4.23% (inactive),
CCOc1ccc(N/C=C/C(=O)c2ccccc2)cc1,,316 nM (active)
COc1ccc(-c2nn(-c3ccccc3)cc2/C=C\C(=O)Nc2ccc(C(=O)O)cc2)cc1,-2.75% (inactive),
COc1ccc(OC)c(/C=C/C(=O)OCC(=O)Nc2ccc3c(c2)OCCO3)c1,-4.86% (inactive),
COc1cc(C(c2c(NC(=O)c3ccco3)sc(C)c2C)N2CCOCC2)cc(OC)c1OC (stereo unspecified),-2.41% (inactive),
CC(C)CNC(=O)C(=O)Nc1ccc(N(C)C)cc1,,3980 nM (active)
COc1cccc(CNC(=O)COC(=O)CN2C(=O)NC3(CCCCC3C)C2=O)c1 (stereo unspecified),-2.19% (inactive),
COC(=O)c1cc(OC)c(OC)cc1NC(=O)CSc1ccc(C)cc1,-1.59% (inactive),
Cc1cccc(NC(=O)CN2CCN(C(=O)C3CCN(C(=O)/C=C/c4ccccc4)CC3)CC2)c1C,11.6% (inactive),
c1csc(-c2nc(-c3ccncc3)no2)c1,,3160 nM (active)
